Test results reported in the OligoGym collection.

Each sequence was assayed against DTX1 (assay: pooled miR-30 sensor sort-seq; sequence = guide strand). Conditions: shRNA.
Further: reference of the scale not given here.

| Sequence | sensor-assay potency score (higher = more potent) |
| --- | --- |
| TGCTTCTTCTTGGTCTTGCGGC | -0.99 |
| TGAGGTTGGATCCAAACTCGGT | -0.565 |
| TAGAACTGCTCAGTCATCTGGG | 0.451 |

What follows are sequences tested against DTX3L in the same assay as above. Conditions: shRNA.

| Sequence | sensor-assay potency score (higher = more potent) |
| --- | --- |
| TTTGTGGTGAATATCATTCCAA | -0.425 |
| TTGGAAGTCACCACACACCTTC | 0.463 |
| TAAAGAGACACATTCTTGCTTC | 0.883 |
| TAGCTCTCCAGCTTCCTTCGTA | 0.0161 |
| TTCGTCAACAAGTATTTGGTGC | 0.16 |
| TTCCAGGGTATCTCTTTCCTGG | -0.87 |
| TTGTGGTGAATATCATTCCAAG | -1.27 |
| TTCGATCTCTGATATCTCCTGT | 0.612 |
| TAGAACATACTGCTTCGCCTTT | -0.506 |
| TATTCTTTCAATGTCTTGGAAG | -0.89 |
| TTGAGGTCTCGTGTTCTTCTTT | -0.195 |
| TTTTTCAACACTCTCTCCTTAG | -0.54 |
